Source: PubChem (Broad Institute)
Pf Dd2 inh – P. falciparum Dd2 growth inhibitors, primary screen, SYBR Green fluorescence, single dose replicates; 94,000 compounds, 2.3% hits; 72 h; hits give low values; activity change, % at 10 µM; AID 1159554, 2015; in the data active = activity change below about -80%; inconclusive = no clear call, values can overlap the other calls
T cruzi growth-1 – T. cruzi intracellular proliferation inhibitors, primary screen, cell-based, beta-gal Tulahuen parasites, NIH3T3 host, luminescence. inhibition, % at 8.34 µM. T. cruzi beta-gal in NIH3T3, GalScreen luminescence, 90 h. 77,000 compounds, 5.9% hits;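 active = mean inhibition above about 93%, with at least 55% of replicates each passing it, limit read from the data, passing the limit was not always enough; inconclusive = only one of those two conditions holds; inactive = neither condition holds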
C diff growth – C. difficile growth inhibitors, primary screen, HTS; Clostridium difficile clinical isolate growth, OD600, 24 h; hits give low values; 86,000 compounds, 0.25% hits; growth activity, negative = inhibition, % at 16 µg/mL (by protocol);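 active = mean growth activity at or below -80% and every replicate also at or below -80%; inconclusive = mean at or below -80% but some replicate above -80%; inactive = mean growth activity above -80%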
T cruzi growth-2 – T. cruzi intracellular proliferation inhibitors, confirmation, cell-based, NIH3T3 host, beta-gal parasite, luminescence, cherry-pick; 5,600 compounds, 72% hits; inhibition, % at 8.35 µM; shares compounds with T cruzi growth-1; T. cruzi beta-gal in NIH3T3, GalScreen luminescence, 90 h;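 active = mean replicate inhibition above about 95% and at least 55% of replicates individually reaching it, limit read from the data; inconclusive = only one of the two criteria is met; inactive = neither criterion is met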
T cruzi growth-3 – inhibitors of intracellular T. cruzi replication, confirmation, NIH3T3 host cells, beta-gal parasites, cherry-pick, set 2 | T. cruzi beta-gal in NIH3T3, GalScreen luminescence, 90 h | shares compounds with T cruzi growth-1 | inhibition, % at 2.09 µM | 5,600 compounds, 21% hits;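 active = mean inhibition above about 95%, with at least 55% of replicates also reaching it, limit read from the data; inconclusive = meets just one of the two conditions; inactive = meets neither condition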
NIH3T3 tox – cytotoxicity in mouse NIH/3T3 fibroblasts, confirmation, cytotoxicity control for T. cruzi proliferation inhibitor project, cell-based, cherry-pick, single point; shares compounds with T cruzi growth-1; NIH/3T3 viability, CellTiter-Glo ATP luminescence, 90 h; cytotoxicity (signal decrease), % at 8.35 µM; 5,600 compounds, 14% hits; AID 651742, 2012;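 active = mean signal decrease across replicates above about 35% based on untreated-well scatter, with enough replicates individually passing, limit read from the data; inconclusive = no rule stated though some were filed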
NIH3T3 tox 2 – NIH/3T3 fibroblast cytotoxicity, confirmation, cytotoxicity control, cell-based, cherry-pick, single point, set 2; NIH/3T3 viability, CellTiter-Glo ATP luminescence, 90 h; 5,600 compounds, 56% hits; AID 651744, 2012; shares compounds with T cruzi growth-1; inhibition, % at 24.9 µM;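 active = mean loss of cell viability signal at or above a set limit, and enough replicates individually reaching it; inconclusive = meets only the mean limit or only the replicate share; inactive = meets neither condition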
A number is an active result; - = inactive; ? = inconclusive; . = not tested or not shown. The list is not random: actives were taken first. Their share in the collection is about 6.8%.

SMILES	Pf Dd2 inh	T cruzi growth-1	C diff growth	T cruzi growth-2	T cruzi growth-3	NIH3T3 tox	NIH3T3 tox 2
O=S(=O)(c1ccc(F)cc1)N1CC[C@@H]2[C@@H](CO)Nc3ccc(C#Cc4cccc(F)c4)cc3[C@@H]21	-	.	-	.	.	.	.
CC(C)CC#Cc1ccc2c(c1)O[C@H](CN(C)Cc1cncnc1)[C@H](C)CN([C@@H](C)CO)S2(=O)=O	-	-	-	.	.	.	.
C[C@@H]1CCCCO[C@@H](CN(C)C(=O)Nc2cccc3ccccc23)[C@@H](C)CN([C@H](C)CO)C(=O)c2cc(NC(=O)C3CCCCC3)ccc2O1	-	-	-	.	.	.	.
Cc1noc(C)c1NC(=O)Nc1cccc2c1O[C@@H](CN(C)C(=O)NC1CCCCC1)[C@@H](C)CN([C@H](C)CO)C2=O	-	-	-	.	.	.	.
Cc1ccc(S(=O)(=O)N(C)C[C@@H]2Oc3ccc(NC(=O)Nc4ccccc4)cc3C(=O)N([C@@H](C)CO)C[C@@H]2C)cc1	-	.	-	.	.	.	.
O=C(Cc1ccncc1)N1CC[C@@H]2[C@H]1c1cc(-c3cccc(F)c3)ccc1N[C@@H]2CO	-	117.8	-	107.5	-	-	-
O=C(CN1CCOCC1)N1CCCCN2[C@@H](CO)[C@@H](c3ccc(C#Cc4ccccc4)cc3)[C@@H]2C1	-	98	-	-	-	-	103
CCCC#Cc1ccc([C@@H]2[C@@H](CO)N3CCCCN(Cc4ccncc4)C[C@H]23)cc1	-	109	-	98	-	35	67
COCC(=O)N1CC[C@@H]2[C@H]1c1cc(C#Cc3ccccc3)ccc1N[C@@H]2CO	-	-	-	.	.	.	.
Cc1ccc(S(=O)(=O)N(C)C[C@@H]2OCCCC[C@H](C)Oc3ccc(NC(=O)Nc4ccc5c(c4)OCO5)cc3C(=O)N([C@H](C)CO)C[C@H]2C)cc1	-	.	.	.	.	.	.
O=C(NC[C@@H]1CC[C@@H]2[C@@H](CN2C(=O)NC2CCCC2)O1)c1ccc2c(c1)OCO2	-	.	-	.	.	.	.
COc1ccc(NC(=O)N(C)C[C@H]2Oc3ccc(NC(=O)Nc4ccccc4)cc3C(=O)N([C@@H](C)CO)C[C@@H]2C)cc1	-	-	-	.	.	.	.
CC(C)NC(=O)Nc1ccc2c(c1)C(=O)N([C@H](C)CO)C[C@H](C)[C@@H](CN(C)Cc1ccncc1)OCCCC[C@H](C)O2	-	-	-	.	.	.	.
C[C@H]1CN([C@@H](C)CO)C(=O)CCCn2cc(nn2)CO[C@H]1CN(C)C(=O)Nc1ccccc1	-	-	.	.	.	.	.
O=C(C[C@H]1CC[C@H]2[C@@H](COC[C@H](O)CN2Cc2cccc(Cl)c2)O1)NCC1CCCCC1	.	-	-	.	.	.	.
O=C(Nc1cccc(F)c1)N1CCCCN2[C@H](C1)[C@@H](c1ccc(C#Cc3ccccc3)cc1)[C@@H]2CO	-	-	-	.	.	.	.
COc1ccc(-c2cnc3c(c2)C(=O)N([C@H](C)CO)C[C@@H](C)[C@H](CN(C)C(=O)C2CC2)O3)cc1	-	-	-	.	.	.	.
O=C(Nc1ccc(F)cc1)Nc1ccc2c(c1)[C@H]1C[C@H](CC(=O)N3CCCCC3)O[C@@H](CO)[C@H]1O2	-	-	-	.	.	.	.
N#C[C@@H]1[C@@H](c2ccc(C#Cc3cccc(F)c3)cc2)[C@@H](CO)N1C(=O)C1CC1	-	-	-	.	.	.	.
CC(C)C#Cc1ccc2c(c1)O[C@@H](CN(C)Cc1ccccc1)[C@@H](C)CN([C@H](C)CO)S2(=O)=O	-	111	-	107	-	-	104
CCC(=O)Nc1ccc2c(c1)C(=O)N(C)[C@@H]1CC[C@H](CC(=O)O)O[C@H]1CO2	-	-	-	.	.	.	.
C[C@H]1CN([C@@H](C)CO)C(=O)c2cccc(NC(=O)c3ccc(-c4nccs4)cc3)c2O[C@@H]1CN(C)Cc1ccc(-c2ccccc2)cc1	-84	99	-	107	-	-	-
CCCC#Cc1cnc2c(c1)C(=O)N([C@@H](C)CO)C[C@@H](C)[C@@H](CN(C)Cc1ccc(F)cc1)O2	-	-	-	.	.	.	.
Cc1noc(C)c1S(=O)(=O)N(C)C[C@@H]1Oc2ccc(NC(=O)NC3CCCCC3)cc2CC(=O)N([C@@H](C)CO)C[C@@H]1C	-	-	-	.	.	.	.
Cc1ccc(S(=O)(=O)N(C)C[C@H]2OCCCC[C@H](C)Oc3ccc(NS(=O)(=O)c4ccc(F)cc4)cc3C(=O)N([C@@H](C)CO)C[C@@H]2C)cc1	-	115	-	104	-	-	-
SMILES	Pf Dd2 inh	T cruzi growth-1	C diff growth	T cruzi growth-2	T cruzi growth-3	NIH3T3 tox	NIH3T3 tox 2
Cc1ccc(S(=O)(=O)N(C)C[C@H]2OCCCC[C@@H](C)Oc3ccc(NC(=O)Nc4ccc(C(F)(F)F)cc4)cc3C(=O)N([C@H](C)CO)C[C@@H]2C)cc1	-	.	-	.	.	.	.
COCC(=O)NC[C@@H]1[C@H](c2ccc(C3=CCCC3)cc2)[C@@H](CO)N1C(C)=O	-	107.9	-	-	-	-	-
COc1ccc2c3c(n(C)c2c1)[C@H](CO)N(C(=O)C1CC1)CC31CN(C(=O)Nc2cccc(F)c2)C1	-	.	-	.	.	.	.
C[C@H](CO)N1C[C@H](C)[C@@H](CN(C)CC2CCCCC2)OCCCC[C@H](C)Oc2ccc(NC(=O)Cc3ccccc3)cc2C1=O	-	-	-	.	.	.	.
COCC(=O)NC[C@@H]1[C@H](c2ccc(C3=CCCC3)cc2)[C@H](CO)N1C(C)=O	-	115.7	-	95.9	-	-	-
C[C@@H]1CCCCO[C@H](CN(C)S(=O)(=O)c2ccccc2)[C@H](C)CN([C@H](C)CO)C(=O)c2cc(NS(=O)(=O)c3ccccc3)ccc2O1	-	107.0	.	115.3	-	-	-
COCC(=O)Nc1ccc2c(c1)[C@@H]1C[C@@H](CC(=O)NCC3CC3)O[C@@H](CO)[C@@H]1O2	-	-	-	.	.	.	.
O=C(C[C@@H]1C[C@H]2c3cc(NC(=O)C4CCC4)ccc3O[C@H]2[C@@H](CO)O1)NCc1cc(F)ccc1F	-	-	-	.	.	.	.
CCCC#Cc1ccc([C@H]2[C@@H](C#N)N(C(=O)CN3CCOCC3)[C@@H]2CO)cc1	-	105	-	98	-	-	-
